Source: PubChem BioAssay AID633 (Emory University Molecular Libraries Screening Center, 2007)
Hit rate of the full screen: of about 86,000 compounds, about 1,100 (1.3%) were called active.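 Rule for the calls: active = compounds whose percent inhibition of the receptor-coactivator binding signal exceeds about 50% in the single-dose screen (limit read from the data); inactive = the rest.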 The full list was thinned out, with actives kept by preference.

The molecules below were run against Estrogen receptor beta (Homo sapiens) (UniProt Q92731) (assay: blockers of coactivator peptide binding to ERβ – biochemical, TR-FRET, ERβ LBD, SRC-1 peptide, primary screen (AID 633;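 note: 0% = receptor plus peptide wells without compound and 100% = peptide-only wells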)). Settings: TR-FRET ER-beta LBD / SRC1-Cy5 peptide binding; at 25.6 µM; stronger effect = higher value; receptor agonist-loaded with 1 µM estradiol.
Estrogen receptor beta (Homo sapiens), sequence (Q92731 whole entry, looked up, the tested form may be a part): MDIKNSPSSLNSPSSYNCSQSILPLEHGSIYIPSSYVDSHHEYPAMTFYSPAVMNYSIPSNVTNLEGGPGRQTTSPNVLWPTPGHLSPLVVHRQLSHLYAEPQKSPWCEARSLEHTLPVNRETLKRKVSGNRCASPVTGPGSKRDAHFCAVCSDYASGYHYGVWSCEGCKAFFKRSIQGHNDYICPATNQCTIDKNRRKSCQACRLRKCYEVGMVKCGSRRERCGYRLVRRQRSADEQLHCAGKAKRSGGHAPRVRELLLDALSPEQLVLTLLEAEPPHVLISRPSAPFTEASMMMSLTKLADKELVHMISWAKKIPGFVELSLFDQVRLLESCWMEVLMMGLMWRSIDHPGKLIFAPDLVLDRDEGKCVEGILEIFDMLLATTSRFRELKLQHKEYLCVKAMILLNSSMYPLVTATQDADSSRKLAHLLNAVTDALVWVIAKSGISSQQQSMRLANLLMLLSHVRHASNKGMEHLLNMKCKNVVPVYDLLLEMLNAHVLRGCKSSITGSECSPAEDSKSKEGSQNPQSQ

Compound	inhibition
O=C(Cn1c(-c2cscn2)nc2ccccc21)Nc1ccc(Cl)cc1	18.5% (inactive)
O=C(c1cc2c(s1)CCC2)N1CCN(c2ccccc2)CC1	50.6% (active)
Cc1nc2ccc(C(=O)N3CCN(c4ccccc4)CC3)cc2s1	-22% (inactive)
COC(=O)CSc1snnc1-c1ccc(Cl)c(Cl)c1	-8.59% (inactive)
O=C(CN1C(=O)CC(c2ccccc2)=Nc2ccccc21)NC1CCCCC1	-6.21% (inactive)
Cn1ccs/c1=N\S(=O)(=O)c1ccc(C(C)(C)C)cc1	0.33% (inactive)
C=CCn1c(=S)[nH]c2nc3c(cc2c1=O)COC(C)(C)C3	-1.84% (inactive)
CC(Oc1ccc(Cl)cc1)c1ccnn1S(C)(=O)=O (stereo not drawn)	-3% (inactive)
O=C(CN1CCSCC1)N/N=C/c1ccc(F)cc1F	12.6% (inactive)
CC(C)C1N=C2c3ccccc3N=C(SCC(=O)c3ccc(O)c(O)c3)N2C1=O (stereo not drawn)	52.4% [fluorescence artefact?] (active)
CCOc1cc(N2CCOCC2)c(OCC)cc1NC(=O)COC(=O)[C@H](Cc1c[nH]c2ccccc12)NC(C)=O	-5.51% (inactive)
Cc1c(Br)cc(C(=O)N2CCCCCC2)c(C)c1C	-18.4% (inactive)
COc1cc(S(=O)(=O)N(Cc2cccs2)C2CC2)ccc1-n1cnnn1	-25.2% (inactive)
O=C1C2C3C=CC(C4CC34)C2C(=O)N1/N=C/c1ccc(-c2ccccc2[N+](=O)[O-])o1 (stereo not drawn)	2.95% (inactive)
CCCCNC(=O)c1c[nH]c2ccc(S(=O)(=O)Nc3ccc(OCC)cc3)cc2c1=O	29.9% (inactive)
COC(=O)c1c(NC(=O)CSc2nncs2)sc2c1CCCCC2	10.9% (inactive)
CCOC(=O)Cc1csc(NC(=O)CSc2nc(C)cc(=O)[nH]2)n1	1.35% (inactive)
CCOC(=O)c1ccccc1NS(=O)(=O)c1ccc(OC)cc1	-1.65% (inactive)
O=c1onc(-c2cccs2)n1Cc1ccccc1	-0.76% (inactive)
O=C(NCCOc1ccccc1)c1ccccc1	7.95% (inactive)
C=C(C)Cn1c(SCC(=O)NCc2ccco2)nc2sc3c(c2c1=O)CCC3	9.18% (inactive)
N#CC1=C(N)Oc2c(sc3ccccc23)C1c1ccco1 (stereo not drawn)	51.7% [fluorescence artefact?] (active)

Compound	inhibition
Cc1noc(/C=C/c2ccco2)c1S(=O)(=O)N1CCC(C(=O)N2CCc3ccccc32)CC1	-6.43% (inactive)
CCC(c1nnnn1C(C)(C)C)N(Cc1cc2cccc(C)c2n2nnnc12)C1CCCC1 (stereo not drawn)	1.68% (inactive)
CCCc1nc2oc3c(OCC)ncnc3c2c2c1COC(C)(C)C2	2.61% (inactive)
COC(=O)c1cc(NC(=O)C2C3C=CC(C3)C2C(=O)O)cc(C(=O)OC)c1 (stereo not drawn)	-3.6% (inactive)
CCOc1cccc(NC(=O)Cn2nc(-c3ccc4c(c3)OCCO4)ccc2=O)c1	0.68% (inactive)
O=C(NCc1ccccn1)c1cc2ccccc2oc1=O	-2.55% (inactive)
CC(C)CC(N=C1NC(C)(C)Cc2ccccc21)C(=O)O (stereo not drawn)	-1.78% (inactive)
CCCCc1nnc(NC(=O)CSc2nc(C)cc(=O)[nH]2)s1	27.8% (inactive)
COc1ccc(C)cc1S(=O)(=O)Nc1cccc(Cl)c1Cl	-12.3% (inactive)
COc1ccc(CC(NC(C)=O)C(=O)N2CCN(C(=O)Nc3cccc(Cl)c3)CC2)cc1OC (stereo not drawn)	-8.98% (inactive)
O=C1CSC2=NCN(c3ccccc3)CN12	-6.24% (inactive)
CC1(N2CCOCC2)CC2(O)C(=[N+]1[O-])CCc1nonc12 (stereo not drawn)	58.1% (active)
O=C(NCC(=O)N(Cc1cccs1)C(C(=O)NC1CCCCC1)c1ccco1)c1cccs1 (stereo not drawn)	6.36% (inactive)
CCOC(=O)N1CCN(C(=O)c2cc3c(ccc4ccccc43)oc2=O)CC1	23.4% (inactive)
COCCCn1c2nc3ccccc3nc2c2c(=O)n(Cc3ccc(Cl)cc3)c(C)nc21	12.9% (inactive)
O=C(NC1CCCC1)C(c1ccccn1)N(C(=O)c1csnn1)C1CCCC1 (stereo not drawn)	3.18% (inactive)
CCOc1ccc(Nc2oc(Cc3ccccc3)nc2C#N)cc1	-1.53% (inactive)
COc1ccc(-n2c(C)csc2=S)cc1	-15.3% (inactive)
CCOc1ccc(C(O)Cc2nc3ccccc3n2C)cc1 (stereo not drawn)	-4.37% (inactive)
COc1ccc2[nH]c3ccc(OC)cc3c2c1	1.96% (inactive)
c1ccc2[nH]c(NCCN3CCOCC3)nc2c1	-3.02% (inactive)
Cc1coc2c(O)cc3c(c12)OC1(N2CCCCC2)C(=O)NCCCC31 (stereo not drawn)	60.9% [fluorescence artefact?] (active)

Compound	inhibition
O=C(Cn1nnc(-c2ccccc2)n1)NCc1ccc2c(c1)OCO2	9.19% (inactive)
Cc1nnc(SC(C)C(=O)Nc2ccc(S(=O)(=O)NC3CCCCC3)cc2)s1 (stereo not drawn)	17.8% (inactive)
Cc1ccc(S(=O)(=O)NC(=O)COc2ccccc2C)cc1	8.77% (inactive)
COc1cccc(-c2nn(C)c3sc(C(=O)N4CCN(c5ccccc5)CC4)cc23)c1	10.8% (inactive)
CC(C)(C)C1CCc2c(sc3nc(SCC(N)=O)nc(N)c23)C1 (stereo not drawn)	-6.07% (inactive)
CC(=O)c1sc2nc(SCC(=O)N3CCCCC3)[nH]c(=O)c2c1C	56.2% (active)
COc1cccc(-n2c(Cc3cc(=O)[nH]c(=O)[nH]3)nnc2SCC(=O)Nc2ccccc2)c1	-4.83% (inactive)
CCC(C)NC(=O)CSC1=Nc2ccccc2C2=NC(CCC(=O)NCc3ccco3)C(=O)N12 (stereo not drawn)	-5.03% (inactive)
Cc1ccc(S(=O)(=O)NCc2cn3ccsc3n2)c(C)c1	0.6% (inactive)
CCn1c(-c2ccoc2C)n[nH]c1=S	-2.85% (inactive)
CN(C)CCCNc1c2c(c(C#N)c3nc4ccccc4n13)CCC2	70.9% [fluorescence artefact?] (active)
COc1ccc(N2C(=O)C3CCCN3C2c2cc(OC)c(OC)cc2OC)cc1 (stereo not drawn)	98.9% [fluorescence artefact?] (active)
COc1ccc2[nH]cc(/C=C(/C#N)S(=O)(=O)c3ccccc3)c2c1	54.7% [fluorescence artefact?] (active)
COc1ccc2[nH]c(=O)c(-c3noc(-c4ccc(F)cc4)n3)cc2c1	63.8% [fluorescence artefact?] (active)
COc1ccc(NC(=O)CCN2CCCC2)c(OC)c1	-0.42% (inactive)
CN(C)[C@@H]1C(=O)C(C(N)=O)=C(O)[C@@]2(O)C(=O)C3=C(O)c4c(O)ccc(Cl)c4[C@@H](O)[C@H]3C[C@@H]12	91.5% [fluorescence artefact?] (active)
Nc1ccc(-c2nnc(-c3ccc(-c4ccccc4)cc3)o2)cc1	19.9% (inactive)
O=C(/C=C/c1ccc(Cl)cc1Cl)c1cccnc1	23.9% (inactive)
O=C(N/N=C/C=C/c1ccccc1)C1CC1(c1ccccc1)c1ccccc1 (stereo not drawn)	16.4% (inactive)
CC(C)(O)C(=O)NN(C(=O)c1ccccc1)c1cccc(Br)c1	-3.36% (inactive)
Cc1ccc2[nH]c(=O)c(-c3nc4c(C)cccn4c3NCc3ccco3)cc2c1	56.9% [fluorescence artefact?] (active)
N#Cc1c2c(c(N3CCN(CCO)CC3)n3c1nc1ccccc13)CCCC2	-8.78% (inactive)

Compound	inhibition
Cc1cc(S(=O)(=O)NC2CCCCC2)ccc1OCC(=O)NCc1cccnc1	-4.71% (inactive)
Cn1c(C(=O)OC(C(=O)NC2CCCCC2)c2ccccn2)cc2sccc21 (stereo not drawn)	-0.81% (inactive)
CCOc1cc(N2CCOCC2)c(OCC)cc1NC(=O)COc1cccc2cccnc12	61.6% [fluorescence artefact?] (active)
O=C(CN(c1ccccc1)S(=O)(=O)c1ccc(Cl)cc1)Nc1ccccc1C(=O)N1CCCC1	-2.12% (inactive)
CC(=O)Nc1ccc(S(=O)(=O)N2CCN(C(=O)c3ccccc3F)CC2)cc1	-9.27% (inactive)
O=C(Oc1ccccc1C(=S)N1CCCCC1)c1cc([N+](=O)[O-])cc([N+](=O)[O-])c1	-10.5% (inactive)
CN(c1ccc(C(=O)NCc2ccccn2)cc1)S(C)(=O)=O	-12.6% (inactive)
O=C(Nc1ccc(-c2nnc(-c3ccccc3)o2)cc1)c1ccc(Br)o1	30% (inactive)
CC(Sc1nc2ccccc2c(=O)n1Cc1ccco1)C(=O)c1ccccc1 (stereo not drawn)	-2.69% (inactive)
CCCn1c(=O)c2ccccc2n2c(SCC(=O)/C(C#N)=C(\C)N)nnc12	50.4% [fluorescence artefact?] (active)
C=CCNC(=O)CSc1nc2sc(C)c(C)c2c(=O)[nH]1	6.38% (inactive)
CCNCCC(=O)N1c2ccccc2Sc2ccc(NC(=O)OCC)cc21	-17.8% (inactive)
COc1ccc(N2C(=O)C3CCCN3C2c2cccs2)cc1 (stereo not drawn)	-13.6% (inactive)
COc1cc(OC)c(-n2c(C)cc(C=O)c2C)cc1Cl	4.25% (inactive)
Cc1ccc(-n2ccc(=O)c(C(=O)O)n2)cc1	-4.61% (inactive)
Cc1ccc(CNC(=O)CN2CCN(Cc3ccc(Cl)cc3)C2=O)cc1	52.1% [fluorescence artefact?] (active)
Cc1cc(C)cc(N(CC(=O)N2CC=C(c3ccccc3)CC2)S(=O)(=O)c2c(C)noc2C)c1	-1.97% (inactive)
CCC(C(=O)NCc1ccc(OC)cc1)n1nc(C)n2c(cc3occc32)c1=O (stereo not drawn)	-7.78% (inactive)
CCCn1c(C(Cc2ccccc2)NC(=O)COC)nc2ccccc21 (stereo not drawn)	46.8% (inactive)
Cc1ccc(Cn2c(C)nc3c(c2=O)c2nc4ccccc4nc2n3Cc2ccco2)cc1	36% (inactive)
COc1ccc(-c2nnc(SCC(=O)c3ccco3)n2-c2ccccc2)cc1	7.14% (inactive)
COc1ccc(-c2cn3ccsc3n2)cc1	68% (active)
